“And” between values parts separate entries of the source, which are not always exact repeats. Equal entries are not always repeated. Among all 420,000 compounds or so, about 75 (0.02%) were called active. Calls follow the shape of the dose curve; as a rule, active = well fitted activation curve with a large enough effect; inconclusive = small, poorly fitted or top-dose-only effect; inactive = no such curve, though single readings can be large or run the other way. Only a selection was taken, and actives are over-represented in it overall.
Potency is read from the fitted curve at half-maximal effect.

This assay in a line: qHTS for Inducers of the Endoplasmic Reticulum Stress Response (ERSR) in Human Glioma: qHTS. Also: nearly all actives have a fitted effect of over 35% in size. As to activation: % of control where 0% means no effect. The conditions noted are these: U87-MG GRP78 promoter luciferase reporter, 16 h; activation: active compounds read high. An excerpt:
Primary protein unfolding takes place for many diseases, including diabetes and hypoxia, , and triggers a reaction in the cells called ER stress response (ERSR). ). ERSR is designed as a repair mechanism, but ultimately leads to cell death via apoptosis if conditions triggering protein unfolding persist (1). The molecular clue to ERSR activation is the enhancement of the expression of key molecular chaperones, including the glucose regulated protein (GRP) 78. GRP78 is the main sensor for protein folding and the main actuator of the ERSR.
In a collaboration between the Southern Research Institute and the NIH Chemical Genomics Center, a cell based screen was developed that reliably uses GRP78 as a sensor to identify small molecules as inducers of ERSR. In resting conditions, GRP78 binds proteins and acts as a natural repressor. Once unfolded proteins are present in the ER, GRP78 releases some of the repressors and binds to the unfolded proteins. The release of the repressors executes the ERSR program. Using a human glioma cell line in a miniaturized, luminescent format, a high-throughput screen was developed to identify actuators of the ERSR.
(1) Soboloff, J. and S. A. Berger (2002). "Sustained ER Ca2+ depletion suppresses protein synthesis and induces activation-enhanced cell death in mast cells." J Biol Chem 277(16): 13812-20.
NIH Chemical Genomics Center [NCGC]
NIH Molecular Libraries Probe Centers Network [MLPCN]
Assay Submitter (PI): Maurizio Grimaldi, Southern Research Institute
Stable transfected human glioma cell line, U87-MG, are dispensed at density 1000 cells/well into Greiner white solid bottom 1536-well assay plates. Compounds are transferred via Kalypsys pin tool equipped with 1536-pin array (10nl slotted pins, V&P Scientific, San Diego, CA). The assay plates will be incubated for 16 hours and developed by adding appropriate quantities of the Promega Bright Glo reagent. The plates will be incubated at room temperature for 10 minutes prior to being transferred into a ViewLux high-throughput CCD imager (PerkinElmer), wherein end-point measurements of luminescence are acquired.
(In general: In qHTS, concentration-response curves come from the screen itself.)
Consider `CC(=O)OCC1OC(C#Cc2ccccc2Cl)C=CC1OC(C)=O` (configuration not stated), for which the activation was -1.79% (inactive).
Same read-out and setting: the figure for `COc1ccc(F)c(CN2CCC3(CCC(CNC(=O)c4ccn(C)n4)O3)CC2)c1` (configuration not stated) is -4.54% (inactive); for `Cc1cc(C)cc(C#CC2C=CC(Oc3ccc(C4CCCC4)cc3)C(CO)O2)c1` (configuration not stated) it is -1.34% (inactive); for `COC(=O)c1c(OCc2ccc(F)cc2)cc(=O)n2c1CCN(Cc1ccc3cccnc3c1)CC2` it is -4.1% (inactive).
`CNCCCOc1cc2nc(N3CCCN(C)CC3)nc(NC3CCN(C)CC3)c2cc1OC`: the activation is -4.57% (inactive).
For the compound `CN(C)c1ccc(/C=C/c2sc3ccccc3[n+]2C)cc1`, the activation is -8.55% (inactive).
As to `CC(O)(COc1ccccc1)c1ccc2c(c1)CN(Cc1cn[nH]c1-c1ccc(F)cc1)CCO2` (configuration not stated), the activation was -3.22% (inactive).
For the compound `CC(=O)OCC1OC(C#CCCCc2ccccc2)C=CC1OC(C)=O` (configuration not stated), the activation was -2.84% (inactive) and 1.87% (inactive).
Still for that read-out and setting: the result for `CC(C)(C)c1ccc(OC2C=CC(C#Cc3ccccc3)OC2CO)cc1` (configuration not stated) reads -2.6% (inactive); that for `C[N+](C)(CCOc1ccccc1)Cc1cccs1` (tested in a mixture with another compound), -5.19% (inactive); that for `C[C@@H](c1ccccc1)N1C(=O)[C@H]2[C@H]3[C@H](O)[C@H](O)C/C(=N/OC[C@@H](O)COCc4ccco4)[C@@H]3CC[C@@H]2C1=O`, -4.31% (inactive).
As to `Cc1oc(-c2cccc(NC(=O)c3ccccc3)c2)nc1CNC(=O)c1cnc2ccccn2c1=O`, the activation was -3.8% (inactive).
In the case of `O=C(c1ccncc1)N1CCC2(CCCN(C(c3ccccc3)c3ccccc3)C2)CC1`, the Potency was 35.5 µM (active).
In the case of `Cc1cc(C)cc(CN2CCc3nnc(C(NS(C)(=O)=O)C(C)C)n3CC2)c1` (configuration not stated), the activation is -4.09% (inactive).
Take `Cn1nccc1C(=O)NCC1CCC2(CCN(Cc3c(O)ccc4ccccc34)CC2)O1` (configuration not stated): the activation was -1.48% (inactive).
As for `O=S(O)S(=O)(=O)O`, the activation is -8.27% (inactive).
On the same count and under the same terms, the result for `C=CCC1CCC(=O)N2CCCC12` (configuration not stated) reads -2.78% (inactive); that for `CCCNC(=O)OC[C@@H]1O[C@H](c2ccccc2)C=C[C@@H]1Oc1ccc(OC)cc1`, -2.78% (inactive); that for `CC(=O)Oc1c2c(c3c(c1CC=C(C)C)O[C@@]14C(=CC5CC1C(C)(C)OC4(C/C=C(\C)C(=O)O)C5=O)C3=O)OC(C)(CCC=C(C)C)C=C2` (some centres not stated), -12.4% (inactive).
For the compound `C#CCC(C(=O)OC)(C(=O)OC)C(C[N+](=O)[O-])c1ccccc1` (configuration not stated), the activation was -5.05% (inactive).
The same measure, in the same setting: the figure for `CO[C@H]1COC(=O)[C@H](Cc2ccccc2)NC(=O)C/C=C\[C@@H](C)[C@H](OC)COC(=O)C/C=C\[C@@H]1C` is -4.82% (inactive); for `C[C@H]1CC[C@H](C(=O)O)N[C@@H]1c1ccc(C#Cc2ccccc2)cc1` it is -4.8% (inactive).
As for `CO[C@@H]1COC(=O)C/C=C\[C@H](C)[C@@H](NS(=O)(=O)c2ccc(C)cc2)COC(=O)C/C=C\[C@@H]1C`, the activation is -3.94% (inactive) and -2.29% (inactive).
For `COc1ccccc1-c1ccnc(-n2ncc(C(=O)NCCc3ccncc3)c2C)n1`, the activation is -0.593% (inactive).
With `CC(C)N1C[C@@H](NCc2ccccc2O)C[C@H]1C(=O)N1CCN(c2cccc(C(F)(F)F)c2)CC1`, the activation was -4.06% (inactive).
With `COc1ccccc1C(=O)N[C@@H]1c2ccccc2C2(CCN(C(=O)c3csnn3)CC2)[C@H]1OC`, the activation was 0.874% (inactive).
On the same count and under the same terms, the figure for `CO[C@H]1C[C@@H](O[C@@H]2[C@@H](C)O[C@@H](O[C@@H]3/C(C)=C/CC4C[C@@H](C[C@]5(C=C[C@@H](C)[C@H](C6CCCCC6)O5)O4)OC(=O)[C@@H]4C=C(C)[C@@H](O)[C@H]5OC/C(=C\C=C\[C@@H]3C)[C@]54O)C[C@H]2OC)O[C@@H](C)[C@@H]1O` is -9.58% (inactive); for `CCS(=O)(=O)Nc1cc(C(=O)N2C[C@@H](C)O[C@@H](C)C2)c2c(c1)nc(-c1ccccc1)n2C` it is -5.69% (inactive).
Regarding `CC(CCC(=O)O)C1CCC2C3C(O)C[C@@H]4CC(O)CC[C@@]4(C)C3CC[C@@]12C` (some centres not stated), the activation is -5.26% (inactive) and -4.28% (inactive).
As for `CC(C)C(=O)NC(C)c1nnc2n1CCN(Cc1cccc3ncccc13)CC2` (configuration not stated), the activation is -2.92% (inactive).
`COC(=O)[C@@H]1CC[C@H](C)[C@@H](c2ccc(C)cc2)N1C(=O)c1ccc(/C=N\OC[C@@H](O)COCc2ccco2)cc1`: the activation is 3.64% (inactive).
On the same count and under the same terms, the figure for `COC(=O)NC(c1ccccc1)[C@]1(C(C)=O)CCCC1=O` (some centres not stated) is -3.63% (inactive); for `CCOC(=O)N/N=C1/C[C@@H](O)[C@@H](O)[C@@H]2[C@@H]3C(=O)N(CC)C(=O)[C@H]3CC[C@H]12` it is -5.32% (inactive).
As for `COc1ccccc1-c1ccnc(-n2ncc(C(=O)NCCCN3CCOCC3)c2C)n1`, the activation is -5.22% (inactive).
Same read-out and setting: the result for `CCC1(C2CCN(C(=O)c3cccc(F)c3F)CC2)NC(=O)N(CCc2scnc2C)C1=O` (configuration not stated) reads -1.9% (inactive).
As to `O=C(CN1Cc2ccccc2OC(c2ccccc2)C1)N1CCCCC1c1cccnc1` (configuration not stated), the activation is 0.385% (inactive).
`Cc1cc(C(=O)NCC2Cc3cccc(-c4cncnc4)c3O2)c(C)o1` (configuration not stated): the activation is -0.609% (inactive).
For the compound `CN(C)C(=O)[C@@H]1C[C@@H](Sc2nc3ccccc3[nH]2)CN1Cc1ccc(Cl)cc1`, the activation was -3.23% (inactive).
In the case of `O=C1C[C@H]2C=CCc3cccc(c32)CN1Cc1ccccc1`, the activation is -0.186% (inactive).
As for `C=C1C(=O)C23C(O)C1CCC2[C@]12COC3(O)C(O)C1C(C)(C)CC[C@H]2O` (some centres not stated), the activation is -12.5% (inactive).
Regarding `NNc1nnc(Cc2ccncc2)c2ccccc12`, the activation was -5.05% (inactive).
For `COC(=O)[C@@H]1C[C@H](NC(=O)c2ccccc2C(F)(F)F)CN1Cc1cccc(O)c1`, the activation was -4.69% (inactive).
Consider `N#Cc1cccc(-c2ccc3ncnc(NCc4cccs4)c3c2)c1`, for which the activation was -10.9% (inactive).
Consider `C=COC(=O)N1CCN(/[N+]([O-])=N/Oc2ccc([N+](=O)[O-])cc2[N+](=O)[O-])CC1`, for which the activation is -11% (inactive).
Consider `CO[C@H]1COC(=O)[C@@H](C)NC(=O)C/C=C\[C@@H](C)[C@H](OC)COC(=O)C/C=C\[C@@H]1C`, for which the activation was -4.07% (inactive).
The same measure, in the same setting: the result for `Cc1ncc2c(c1CNS(=O)(=O)N(C)C)CCN(C(=O)c1ccccc1F)C2` reads -3.66% (inactive); that for `COc1cc(-c2cccnc2)cc2c1OCCN(C(=O)Cc1csc(C)n1)C2`, -6.23% (inactive).
Turning to `COc1cc(C[C@H]2NCCc3cc(O)c(O)cc32)cc(OC)c1OC`, the activation was -2.86% (inactive).
Still for that read-out and setting: the figure for `CC(=O)OC[C@H]1O[C@@H](O[C@H]2[C@H](O)[C@@H](OC(=O)c3ccccc3C(=O)O)[C@H](O)O[C@@H]2COC(C)=O)[C@H](O)[C@@H](OC(=O)c2ccccc2C(=O)O)[C@@H]1O` is -0.805% (inactive); for `CC(C)c1cc(C(=O)N2CCOc3ccc(CN4CCC(Oc5cccnc5)CC4)cc3C2)n[nH]1` it is -4.01% (inactive); for `COc1ccc2c(c1)CCc1cnc(-n3ncc(C(=O)NCCN4CCOCC4)c3C)nc1-2` it is 5.73% (inactive).
The same measure, in the same setting: the result for `Cc1c(O)cc2c(c1C)O[C@](C)(CCC[C@H](C)CCC[C@H](C)CCCC(C)C)CC2` reads -2.5% (inactive).
In the case of `COc1ccccc1C1CN(CCNC(=O)C2=CCCC2)Cc2ccccc2O1` (configuration not stated), the activation is -2% (inactive).
With `O=c1c(O)c(-c2ccc(O)cc2)oc2ccccc12`, the activation is -1.19% (inactive).
With `Cc1nc2cc(NC(=O)[C@@H]3C[C@@H](Sc4ccccn4)CN3Cc3ccccc3C)ccc2s1`, the activation is -3.4% (inactive).
The same measure, in the same setting: the result for `O=C1[C@H]2[C@H]3[C@H](O)[C@H](O)C/C(=N/OCc4ccccc4)[C@H]3CC[C@@H]2C(=O)N1Cc1ccccc1` reads -3.44% (inactive); that for `COc1ccc(CN2CCC3(CCC(CNC(=O)c4ccco4)O3)CC2)cc1OC` (configuration not stated), 0.172% (inactive); that for `CN(Cc1cccc2ncccc12)C(=O)c1cnn(-c2nccc(-c3ccccc3F)n2)c1C1CC1`, -10.9% (inactive).
As to `C=C1C(=CC=C2CCC[C@]3(C)[C@@H]([C@H](C)C=C[C@H](C)C(C)C)CC[C@@H]23)C[C@@H](O)C[C@@H]1O`, the activation is -0.319% (inactive).
As to `O=c1c(CN2CCOc3ccc(CN4CCC(Oc5cccnc5)CC4)cc3C2)coc2ccccc12`, the activation is -1.61% (inactive).
As to `O=S(O)CNc1ccc(S(=O)(=O)c2ccc(NCS(=O)O)cc2)cc1`, the activation was -4.53% (inactive).
As to `COc1ccnc(C[S@@](=O)[C@@H]2Nc3ccc(OC(F)F)cc3N2)c1OC`, the activation was -1.51% (inactive).
For the compound `O=C1CCN(Cc2ccc(-c3ccccc3)cc2)CCN1Cc1ccccn1`, the activation is 2.1% (inactive).
For `COC(=O)c1ccccc1C(=O)NCc1nc(N2CCCC2)c2cccc(C)c2n1`, the activation is -2.48% (inactive).
`CN1CC(O)c2cc(N=NC(N)=O)c(O)cc21` (configuration not stated): the activation was 4.72% (inactive).
Consider `COc1cc([C@@H]2c3cc4c(cc3[C@@H](O[C@@H]3O[C@@H]5CO[C@@H](C)O[C@H]5[C@H](O)[C@H]3O)[C@H]3COC(=O)[C@H]23)OCO4)cc(OC)c1OP(=O)(O)O`, for which the activation is -3.95% (inactive).
The same measure, in the same setting: the figure for `COc1cc(=O)n2c(c1C(=O)NCc1ccco1)CCN(Cc1ccccc1)CC2` is -4.45% (inactive).
Same read-out and setting: the result for `O=c1cc(-c2ccc(O)c(O)c2)oc2cccc(O)c12` reads -2.34% (inactive); that for `O=C(NCC1Cc2cc(F)cc(-c3cnccn3)c2O1)C1COc2ccccc2O1` (configuration not stated), -2.7% (inactive); that for `COc1ccccc1-c1nc(NCc2cccs2)c2ccccc2n1`, -5.15% (inactive).
For `C[C@@H]1O[C@@H](OC[C@H]2O[C@@H](Oc3cc(O)c4c(c3)O[C@H](c3ccc(O)c(O)c3)CC4=O)[C@H](O)[C@@H](O)[C@@H]2O)[C@H](O)[C@H](O)[C@H]1O`, the activation is -3.44% (inactive).
On the same count and under the same terms, the result for `COC(=O)[C@@H]1CC[C@H](C)[C@@H](c2ccc(C)cc2)N1C(=O)c1ccc(/C=N\O[C@@H](C)c2cn([C@H](CO)Cc3ccccc3)nn2)cc1` reads -4.74% (inactive) and -2.82% (inactive).

Source of the values: PubChem BioAssay AID602332 (National Center for Advancing Translational Sciences (NCATS), 2012).
